Results on 15 compounds are retold here after PubChem BioAssay (NCI).

The panel holds about 83,000 compounds, 20% with a hit somewhere; the sample as a whole holds those more often.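 96-well plates, one dose, 48 hours. Percent growth reported; active if below 10.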 A number with no mark means an inactive call. The source made the active and inactive calls.

The test system of the assay is IGROV1 ovarian. As to the kind of experiment: NCI-60 one-dose screen, 48 h (100 = growth as untreated, 0 = no growth, -100 = all killed). The note with it: 10 µM unless noted.
On to `COc1cc(Cn2c(SCCC(=O)Nc3ccc(F)cc3)nc3ccccc3c2=O)cc(OC)c1OC`, for which the growth was 77.8%.

For the compound `O=C(O)c1cn(C2CC2)c2cc(N3CCN(S(=O)(=O)c4ccc(Cl)c(Cl)c4)CC3)c(F)cc2c1=O`, the growth was 29.3%.

Consider `COc1cc(NCCCN=C(N)NC(N)=NC(C)C)c2ncccc2c1`, for which the growth was -12.8% (active). With `O=C(O)c1cccc([N+](=O)[O-])c1/C=C/c1ccccc1` the figure was 94.8%; with `NC(CC(N)C(=O)O)C(=O)O` (stereo not given), 108%; with `O=C(O)c1ccc(-n2c(=O)c3ccccc3c3ccccc3c2=O)cc1`, 116%. With `COc1cc(Cn2c(SCC(=O)Nc3ccc(Cl)cc3)nc3ccccc3c2=O)cc(OC)c1OC` the figure was 41.6%; with `CN(C)c1ncc(-c2ccc(C(F)(F)F)cc2)c(NC2CCCCCC2)n1`, 78.6%; with `Nc1c(C(=O)Nc2ccccc2)sc2nc3c(cc12)CCCCC3`, 36.2%. With `CCn1cc(C(=O)O)c(=O)c2cc(F)c(N3CCN(S(=O)(=O)c4c(C)cc(C)cc4C)CC3)cc21` the figure was 79.4%. As for `CCn1cc(C(=O)O)c(=O)c2cc(F)c(N3CCN(S(=O)(=O)c4ccc(Cl)cc4Cl)CC3)cc21`, the growth is 7.5% (active). Under `COC12CC(=O)C(C(C)=O)=C(O)C1(C)c1c(O)c(C)c(O)c(C(C)=O)c1O2` (stereo not given) stands 68.9%; under `CCCC(C(=O)OCC)C(C)OC(=O)OCC` (stereo not given), 115%; under `NC(=O)NC(=O)/C=C/C(=O)OCCCl`, 109%. With `Cc1ccc(C2=NN(c3ccc(S(=O)(=O)NC(=O)NCc4ccccc4)cc3)C(c3ccc(N(C)C)cc3)C2)c(C)c1` (stereo not given) the figure was 54.1%.
